# From PMC5540273 (PLoS ONE, 2017)
# Tests used:
# Conditions in all cases: concentration: 1 μM, replicates: in singlicate; n = 1
# ULK3 = test system: ULK3
# VEGFR2 = test system: T1, VEGFR2
# T1 construct: gene KDR
# VPS34 = test system: T2, VPS34
# T2 construct: gene PIK3C3
# VRK2 = test system: VRK2
# WEE1 = test system: WEE1
# WEE2 = test system: WEE2
# WNK1 = test system: WNK1
# WNK2 = test system: WNK2
# WNK3 = test system: WNK3
# WNK4 = test system: WNK4
# YANK1 = test system: T3, YANK1
# T3 construct: gene STK32A
# YANK2 = test system: T4, YANK2
# T4 construct: gene STK32B
# YANK3 = test system: T5, YANK3
# T5 construct: gene STK32C
# YES = test system: T6, YES
# T6 construct: gene YES1
# YSK1 = test system: T7, YSK1
# T7 construct: gene STK25
# YSK4 = test system: T8, YSK4
# T8 construct: gene MAP3K19
# ZAK = test system: ZAK
# ZAP70 = test system: ZAP70
# p38-alpha = test system: T9, p38-alpha
# T9 construct: gene MAPK14
# p38-beta = test system: T10, p38-beta
# T10 construct: gene MAPK11
# 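Note: KINOMEscan kinase panel screen.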
Structure (SMILES),%Inh (ULK3) [%],%Inh (VEGFR2) [%],%Inh (VPS34) [%],%Inh (VRK2) [%],%Inh (WEE1) [%],%Inh (WEE2) [%],%Inh (WNK1) [%],%Inh (WNK2) [%],%Inh (WNK3) [%],%Inh (WNK4) [%],%Inh (YANK1) [%],%Inh (YANK2) [%],%Inh (YANK3) [%],%Inh (YES) [%],%Inh (YSK1) [%],%Inh (YSK4) [%],%Inh (ZAK) [%],%Inh (ZAP70) [%],%Inh (p38-alpha) [%],%Inh (p38-beta) [%]
CCc1nc(-c2cccc(C)c2)c(-c2ccncc2)s1,12,0,0,0,0,0,0,0,0,0,36,16,0,7,0,8,0,0,72,52
COc1cccc(C2=C(N(C)c3ccccc3)C(=O)NC2=O)c1 [SB-334865],12,1,0,10,4,0,8,0,20,15,0,0,2,21,8,37,20,0,14,0
Nc1n[nH]c2nnc(-c3ccccc3)c(-c3ccccc3)c12 [GW554060],16,0,0,18,44,9,3,41,18,14,7,0,26,17,0,16,5,0,0,0
Nc1nccc2scc(-c3ccc4c(c3)CCN4C(=O)Cc3ccccc3)c12 [GSK2576924],12,5,0,0,14,0,17,26,27,0,10,9,0,5,0,36,0,0,0,0
COc1cc(Nc2ccnc3ccc(C(F)(F)F)cc23)cc(OC)c1OC [GW577382],14,0,0,27,11,14,8,13,27,0,4,16,44,13,1,0,12,0,30,25
COc1ccc(Nc2nccc(N3CCC(NS(=O)(=O)c4ccc(NC(C)=O)cc4)C3)n2)cc1 (stereo not drawn) [GSK1379729],42,0,92.3,16,37,11,24,38,0,29,8,3,0,10,0,1,24,0,82,17
O=C(Nc1n[nH]c2cc(-c3ccccc3F)ccc12)C1CC1 [SB-733371],33,4,0,0,5,0,0,0,0,6,0,0,0,0,0,87,0,0,4,9
COc1cc2ncn(-c3cc(OCc4ccncc4)c(C(N)=O)s3)c2cc1OC [GSK336313],9,7,5,0,33,15,7,0,10,0,8,0,4,0,35,30,1,0,5,0
Nc1ncnc2c1ncn2-c1cccc(F)c1 [SKF-97560],21,6,4,29,0,0,3,73,0,54,17,0,0,16,0,40,26,21,0,0
O=C(Nc1n[nH]c2nc(-c3ccccc3)c(Br)cc12)C1CC1 [SB-708998],11,2,0,0,0,0,2,0,9,0,7,10,11,12,0,95.3,9,5,7,41
Cc1nc(N(C)[C@H]2CN(C(=O)CC#N)CC[C@H]2C)c2cc[nH]c2n1,0,0,0,0,0,13,0,0,0,0,0,0,6,18,0,0,0,0,0,1
Cc1ccccc1COc1cc(-n2cnc3cc(Cl)ccc32)sc1C(N)=O [GW813349],0,11,84,0,4,5,0,0,6,0,14,2,35,0,0,10,0,19,0,5
COc1cc2ncn(-c3cc(OCc4ccc(S(C)(=O)=O)cc4)c(C(N)=O)s3)c2cc1OC [GW869979],22,20,33,2,0,0,0,58,0,51,7,0,0,28,0,57,0,17,1,1
CCC(=O)c1c(-c2ccccc2)c2cc(Cl)ccc2c(=O)n1Cc1cc(S(C)(=O)=O)n(CC(N)=O)n1,8,0,0,0,4,0,0,0,0,0,0,0,0,0,0,0,0,0,0,8
Cc1cccc(-c2nc(Nc3ccc4c(cnn4C)c3)c3ccccc3n2)n1 [GW876731],0,0,56,15,0,0,18,7,21,0,0,0,32,0,0,42,0,14,10,7
COc1cccc(C2=C(Nc3cccc(C(=O)O)c3)C(=O)NC2=O)c1 [SB-390770],9,11,34,16,0,7,3,18,5,0,12,0,16,8,0,14,41,7,0,11
COC(=O)c1c(-c2ccccc2)c2cc(Br)ccc2c(=O)n1Cc1ccc(S(C)(=O)=O)cc1,13,0,0,0,0,16,0,13,0,0,0,6,36,0,4,13,32,0,17,9
CCC(=O)c1c(-c2ccccc2)c2cc(Cl)ccc2c(=O)n1Cc1cc(S(C)(=O)=O)n(CCC(C)(C)O)n1,0,2,0,0,0,0,0,31,0,25,19,13,23,0,0,0,27,3,16,6
CCC(=O)c1c(-c2ccccc2)c2cc(Cl)ccc2c(=O)n1Cc1cc(C(=O)NC2CC2)n(C)n1,2,0,20,0,0,0,0,0,0,22,0,9,20,0,4,0,23,0,16,0
CCS(=O)(=O)c1ccc(OC)c(Nc2ncc(-c3ccc(F)cc3)o2)c1.Cl [GW591947],0,0,21,0,12,0,2,4,21,0,11,2,2,6,3,10,0,0,0,0
Cc1nn2c(=O)cc(N3CCOCC3)nc2n1Cc1cccc(Cl)c1Cl [GSK2342769],11,0,95.4,0,1,9,0,3,13,0,0,0,22,13,0,32,9,0,0,0
